# Inconclusive results are not listed. Where a call stands in place of a potency, no number is given. The source made the active and inactive calls. Calls come from the whole dose curve; as a rule, active = well fitted curve in the direction sought with a large enough effect in the repeat runs; inconclusive = weak or mixed curves; inactive = no such curve, though single readings can be large; an effect the other way counts as inactive or inconclusive.
# Test: A CellTox Green Cytotoxicity Assay to monitor cytotoxicity in HepG2 cells - 8 hour (AID 1224890); note: nearly all actives have a fitted effect of over 45% in size
# Settings: CellTox Green fluorescence; series mostly up to 76.8 µM
# Summary of the method: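 HepG2 cells were seeded together with the CellTox Green dye at 600 cells/well, left 5 h at 37 C/5% CO2, then given compounds in DMSO. Fluorescence from dye bound to dead-cell DNA was read repeatedly over 40 h of treatment at 37 C.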
row,Structure (SMILES),Potency
1,CCc1ccccc1C,inactive
2,CC(=O)[O-].CC(=O)[O-].O.O.[Cd+2],inactive
3,O=[N+]([O-])c1ccc(Oc2ccc(C(F)(F)F)cc2[N+](=O)[O-])cc1,inactive
4,C=CC(=O)OCC(COC(=O)C=C)(COC(=O)C=C)COC(=O)C=C,inactive
5,COc1cc(C=O)cc2c1[C@H](COC(N)=O)[C@]1(OC(C)=O)ON2C[C@H]2[C@@H]1N2C(C)=O,inactive
6,C[C@]12Cc3nonc3C[C@@H]1CC[C@@H]1[C@@H]2CC[C@@]2(C)[C@H]1CC[C@]2(C)O,inactive

# Test: qHTS assay to identify small molecule antagonists of the estrogen receptor alpha (ER-alpha) signaling pathway using the BG1 cell line in the presence of 0.1 nM 17-beta-estradiol - cell viability counter screen (AID 1259241); note: nearly all actives have a fitted effect of over 40% in size; note: potency is the fitted concentration of half-maximal effect
# Settings: VM7Luc4E2 (BG1) viability, CellTiter-Fluor protease, 22 h, 0.1 nM estradiol agonist added; series mostly up to 92.4 µM
# Summary of the method: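 The cell line endogenously expresses full-length ER-alpha and carries four EREs driving luciferase. Cells are cultured 5 days hormone-free, treated 22 hr with compounds and 0.1 nM estradiol, then viability is read by fluorescence.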
row,Structure (SMILES),Potency
1,O=[N+]([O-])c1cc(Cl)ccc1Cl,inactive
2,SCc1ccco1,inactive
3,C[C@@H]1O[C@@H](O[C@H]2C[C@@H](O)[C@]3(CO)[C@H]4[C@H](O)C[C@]5(C)[C@@H](C6=CC(=O)OC6)CC[C@]5(O)[C@@H]4CC[C@]3(O)C2)[C@H](O)[C@H](O)[C@H]1O,inactive
4,c1ccc2c(c1)OCC(C1=NCCN1)O2 (configuration not stated),inactive
5,CC(C)CCCCCOC(=O)c1ccccc1C(=O)OCCCCCC(C)C,inactive
6,Cc1c(Cl)c(=O)oc2cc(OP(=O)(OCCCl)OCCCl)ccc12,inactive
7,CN(C)[C@@H]1C(=O)C(C(N)=O)=C(O)[C@@]2(O)C(=O)C3=C(O)c4c(O)ccc(Cl)c4[C@@](C)(O)[C@H]3C[C@@H]12,inactive
8,Clc1ccc(CSC(Cn2ccnc2)c2ccc(Cl)cc2Cl)cc1 (configuration not stated),inactive
9,Nc1ccc(Sc2ccc(N)cc2)cc1,inactive
10,CC(C)(COCC1CO1)COCC1CO1 (configuration not stated),inactive
11,COC12CC[C@@]3(C[C@@H]1C(C)(O)C(C)(C)C)[C@H]1Cc4ccc(O)c5c4[C@@]3(CCN1CC1CC1)[C@H]2O5 (some centres not stated),60.7 µM (active)

# — PubChem BioAssay (Tox21)
